Assay [1] concerns the target Rap guanine nucleotide exchange factor 3 (Homo sapiens) (UniProt O95398). In words: Confirmatory qHTS for antagonist of cAMP-regulated guanine nucleotide exchange factor 3 (EPAC1) (AID 1645880). Note: nearly all actives have a fitted effect of over 55% in size. Note: potency is the fitted concentration of half-maximal effect. The conditions noted are these: EPAC1 Rap1B-BODIPY-GDP exchange, fluorescence; series mostly up to 115 µM. The gist of the method: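 Nucleotide exchange uses 100 nM EPAC1, 250 nM RAP1B-BODIPY-GDP and 50 uM GDP, with compounds in a concentration-titration series. After 5 min at room temperature, fluorescence (480 nm ex/540 nm em) is read every 5 min for 30 min. Data are normalized to control ATA and DMSO.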
On the technique in general: Quantitative high-throughput screening tests each substance at several concentrations.

The target is the same in assay [2]. As to the kind of experiment: Confirmatory qHTS for agonist of cAMP-regulated guanine nucleotide exchange factor 3 (EPAC1) (AID 1645881).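 For activation: EPAC1 catalysed release of BODIPY-GDP from Rap1B seen as fluorescence loss; 100% = effect of cAMP agonist control.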 Note: nearly all actives have a fitted effect of over 75% in size. Note: potency is the fitted concentration of half-maximal effect. The conditions noted are these: EPAC1 Rap1B BODIPY-GDP exchange fluorescence; series mostly up to 154 µM.
Assay [3] has as its target Rap guanine nucleotide exchange factor 4 (Homo sapiens) (UniProt Q8WZA2). In words: Confirmatory qHTS for agonist of cAMP-regulated guanine nucleotide exchange factor 4 (EPAC2) (AID 1645884). For activation: % is set by controls: 0 for no effect and ±100 for the full control effect.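 Note: nucleotide exchange releases bodipy-GDP from Rap1 and this lowers its fluorescence; nearly all actives have a fitted effect of over 65% in size.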 Note: potency is the fitted concentration of half-maximal effect. Particulars: EPAC2 GEF activity, Rap1B-BODIPY-GDP fluorescence; series mostly up to 154 µM.
Assay [4] shares this target. As to the kind of experiment: Confirmatory qHTS for antagonist of cAMP-regulated guanine nucleotide exchange factor 4 (EPAC2) (AID 1645885). For activity change, negative = inhibition: % is set by controls: 0 for no effect and ±100 for the full control effect. Note: nearly all actives have a fitted effect of over 25% in size. Note: potency is the fitted concentration of half-maximal effect. Particulars: EPAC2 Rap1B-BODIPY-GDP exchange fluorescence, biochemical; series mostly up to 12.7 µM.
Assay [5] addresses Rap guanine nucleotide exchange factor 3 (Homo sapiens) (UniProt O95398). In words: Counterscreen qHTS for antagonist of cAMP-regulated guanine nucleotide exchange factor 3 (EPAC1) (AID 1645888).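 Note: fluorescence loss as bound BODIPY-GDP is released from Rap1B; % of control where 0% means no effect.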 Particulars: Rap1B-BODIPY-GDP nucleotide exchange, fluorescence; series mostly up to 154 µM. The procedure, abridged: (§1)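 Rap1B–BODIPY-GDP (250 nM) with 50 uM GDP; compounds pin-transferred to 9.74 nM–152 uM final (activator) or from 7.32 nM upwards (inhibitor). Fluorescence Ex/Em 480/540 nm read at 5 and 30 min, then after adding cAMP or buffer, at room temperature.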
(In general: A counterscreen serves to expose hits that act by an unwanted route or on another target.)

Assay [6] has the same target. In words: Counterscreen qHTS for agonist of cAMP-regulated guanine nucleotide exchange factor 3 (EPAC1) (AID 1645889). For activation: % of control where 0% means no effect. Note: nearly all actives have a fitted effect of over 40% in size. Note: potency is the fitted concentration of half-maximal effect. Particulars: EPAC1 Rap1B-BODIPY-GDP exchange, fluorescence; series mostly up to 154 µM. The gist of the method:
as §1

Records with an inconclusive call do not appear. Unmarked numbers belong to inactive results. Calls of active or inactive are those of the source. Calls come from the whole dose curve; as a rule, active = well fitted curve in the direction sought with a large enough effect; inconclusive = small, poorly fitted or top-dose-only effect, or another doubt; inactive = no such curve, though single readings can be large; an effect the other way counts as inactive or inconclusive.

The text below walks through data of PubChem BioAssay (NCATS).

Chain of Rap guanine nucleotide exchange factor 3 (Homo sapiens) (O95398 whole entry, looked up): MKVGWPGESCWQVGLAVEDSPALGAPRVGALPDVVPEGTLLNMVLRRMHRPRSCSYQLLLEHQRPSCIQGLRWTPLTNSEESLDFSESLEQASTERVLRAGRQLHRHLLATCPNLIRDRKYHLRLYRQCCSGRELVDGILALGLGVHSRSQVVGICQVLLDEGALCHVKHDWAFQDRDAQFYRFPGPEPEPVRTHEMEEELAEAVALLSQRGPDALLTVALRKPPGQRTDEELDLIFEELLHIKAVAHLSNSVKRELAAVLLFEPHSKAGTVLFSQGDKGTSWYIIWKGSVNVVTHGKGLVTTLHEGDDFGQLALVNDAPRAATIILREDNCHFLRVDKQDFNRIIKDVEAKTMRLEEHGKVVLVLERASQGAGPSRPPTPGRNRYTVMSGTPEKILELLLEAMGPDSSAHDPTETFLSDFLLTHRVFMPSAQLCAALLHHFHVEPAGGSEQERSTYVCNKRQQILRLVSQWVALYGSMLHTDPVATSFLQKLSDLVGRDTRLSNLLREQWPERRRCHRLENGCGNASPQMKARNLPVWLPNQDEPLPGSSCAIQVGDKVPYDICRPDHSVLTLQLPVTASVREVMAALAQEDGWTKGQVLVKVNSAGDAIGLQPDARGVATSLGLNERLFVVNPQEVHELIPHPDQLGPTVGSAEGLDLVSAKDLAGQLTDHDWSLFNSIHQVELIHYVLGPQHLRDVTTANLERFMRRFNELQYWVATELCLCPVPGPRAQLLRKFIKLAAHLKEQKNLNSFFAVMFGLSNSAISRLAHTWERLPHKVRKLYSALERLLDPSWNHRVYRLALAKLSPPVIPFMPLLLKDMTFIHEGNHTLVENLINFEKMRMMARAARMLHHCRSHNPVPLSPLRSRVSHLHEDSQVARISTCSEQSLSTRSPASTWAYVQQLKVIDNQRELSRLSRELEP
Chain of Rap guanine nucleotide exchange factor 4 (Homo sapiens) (Q8WZA2 whole entry, looked up): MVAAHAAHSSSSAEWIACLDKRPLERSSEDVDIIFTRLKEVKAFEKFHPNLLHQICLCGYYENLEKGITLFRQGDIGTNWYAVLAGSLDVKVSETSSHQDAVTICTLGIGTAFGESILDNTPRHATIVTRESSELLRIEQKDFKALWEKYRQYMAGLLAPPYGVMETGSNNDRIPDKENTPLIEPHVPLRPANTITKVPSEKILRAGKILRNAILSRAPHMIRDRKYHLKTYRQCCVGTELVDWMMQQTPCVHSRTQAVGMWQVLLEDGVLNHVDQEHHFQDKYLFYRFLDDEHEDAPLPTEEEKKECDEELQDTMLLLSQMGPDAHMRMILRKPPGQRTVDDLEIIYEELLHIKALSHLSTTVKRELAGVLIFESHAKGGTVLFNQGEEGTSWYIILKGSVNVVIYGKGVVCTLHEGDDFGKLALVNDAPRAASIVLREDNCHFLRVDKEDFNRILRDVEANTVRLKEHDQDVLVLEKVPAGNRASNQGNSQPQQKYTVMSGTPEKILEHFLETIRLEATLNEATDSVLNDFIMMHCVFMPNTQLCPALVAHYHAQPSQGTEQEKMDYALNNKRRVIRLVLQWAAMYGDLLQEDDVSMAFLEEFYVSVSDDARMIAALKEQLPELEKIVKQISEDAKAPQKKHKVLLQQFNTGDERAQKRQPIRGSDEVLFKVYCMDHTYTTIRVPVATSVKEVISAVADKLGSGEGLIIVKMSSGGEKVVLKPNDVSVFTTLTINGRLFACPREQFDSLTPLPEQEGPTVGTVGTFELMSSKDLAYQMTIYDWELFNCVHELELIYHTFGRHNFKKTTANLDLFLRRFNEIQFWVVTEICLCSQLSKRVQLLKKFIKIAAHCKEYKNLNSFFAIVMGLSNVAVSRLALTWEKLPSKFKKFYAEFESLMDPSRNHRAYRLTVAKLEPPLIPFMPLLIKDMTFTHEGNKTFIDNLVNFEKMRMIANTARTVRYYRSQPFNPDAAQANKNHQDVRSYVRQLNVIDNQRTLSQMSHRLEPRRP

Turning to `O=C(Cn1nnc2sc(-c3ccccc3)cc2c1=O)Nc1cccc(C(F)(F)F)c1`, the Potency result in assay [1], in assay [2], in assay [3], in assay [4], in assay [5] and in assay [6] was “inactive” in each case.
In the case of `CC1(C(=O)NS(=O)(=O)c2ccc(Cl)s2)CCN1C(=O)C1(c2ccccc2)CCCC1` (stereo not drawn), the Potency in assay [1] was 37.9 µM (active); in assay [4], 8.49 µM (active). In addition, the Potency entry in assay [2], in assay [3], in assay [5] and in assay [6] was “inactive” throughout.
As for `CN1CCN(S(=O)(=O)c2ccc(Nc3ccc(F)cc3)nc2)CC1`, the Potency entry in assay [1], in assay [2] and in assay [4] was “inactive” each time. Besides, the activation in assay [3] is 6.27% [at 17.1 µM, percent relative to cAMP agonist control]; in assay [6] it was 16.5% [at 30.8 µM]. In assay [5], the activity change, negative = inhibition was -5.53% [at 30.8 µM].
Regarding `C=CC[C@@H](CC(=O)NCCO)C(=O)N[C@@H](C)COC(=O)[C@H](CC=C)CC(=O)OC(C)(C)C`, the Potency result in assay [1], in assay [2] and in assay [4] was “inactive” each time. Also, the activation was -2.5% [at 17.1 µM, percent relative to cAMP agonist control] in assay [3] and -7.04% [at 30.8 µM] in assay [6]. For the same compound, the activity change, negative = inhibition in assay [5] is 2.15% [at 30.8 µM].
For the compound `O=C(NCCOc1ccccc1-c1ccccc1)c1ccco1`, the Potency result in assay [1], in assay [2] and in assay [4] was “inactive” throughout. Moreover, the activation in assay [3] was 6.96% [at 17.1 µM, percent relative to cAMP agonist control]; in assay [6] it was 12.2% [at 30.8 µM]. In addition, in assay [5], the activity change, negative = inhibition was -5.39% [at 30.8 µM].
With `S=C(NCCCN1CCOCC1)Nc1cccc(-c2nnc3n2CCCCC3)c1`, the Potency entry in assay [1], in assay [2], in assay [3], in assay [4], in assay [5] and in assay [6] was “inactive” in each case.
Take `CC(OC(=O)CN1C(=O)COc2ccccc21)C(=O)NCc1ccc(F)cc1` (stereo not drawn): the Potency entry in assay [1], in assay [2], in assay [3], in assay [4], in assay [5] and in assay [6] was “inactive” in each case.
In the case of `CCOc1c(OC)cccc1C(=O)NCC1(c2ccccc2)CCCC1`, the Potency result in assay [1], in assay [2], in assay [3], in assay [4], in assay [5] and in assay [6] was “inactive” throughout.
`COc1cccc(/C(=N/O)C2CC2c2ccc(Cl)cc2)c1` (stereo not drawn): the Potency result in assay [1], in assay [2] and in assay [4] was “inactive” throughout. The activation in assay [3] was 1.73% [at 17.1 µM, percent relative to cAMP agonist control]; in assay [6] it was 9.41% [at 30.8 µM]. The activity change, negative = inhibition in assay [5] is -11.7% [at 30.8 µM].
For `CCN(CC)c1ccc2cc(-c3nnc(-c4ccccc4)o3)c(=O)oc2c1`, the Potency result in assay [1] and in assay [5] was “inactive” in each case. Further, the Potency in assay [2] is 15.8 µM (active); in assay [3] it was 15.8 µM (active); in assay [4], 4.26 µM (active); in assay [6] it was 15.8 µM (active).
Take `O=C(c1ccc(CSCc2ccccc2F)o1)N1CCN(c2ccc(N3CCOCC3)nn2)CC1`: the Potency entry in assay [1], in assay [2] and in assay [4] was “inactive” each time. Besides, the activation in assay [3] was 3.73% [at 17.1 µM, percent relative to cAMP agonist control]; in assay [6], 14.5% [at 30.8 µM]. The activity change, negative = inhibition in assay [5] is -4.38% [at 30.8 µM].
For `COc1ccc(C(=O)N2CCc3cc(OC)c(OC)cc3C2c2ccc(OC)c(OC)c2)cc1` (stereo not drawn), the Potency result in assay [1], in assay [2] and in assay [4] was “inactive” each time. Further, the activation in assay [3] is 5.17% [at 17.1 µM, percent relative to cAMP agonist control]; in assay [6], 15.1% [at 30.8 µM]. The activity change, negative = inhibition in assay [5] is -5.18% [at 30.8 µM].
In the case of `O=C(CCC(=O)N1CCSc2ccccc21)NCc1cccc(Cl)c1`, the Potency result in assay [1], in assay [2] and in assay [4] was “inactive” throughout. Besides, the activation in assay [3] was 1.67% [at 17.1 µM, percent relative to cAMP agonist control]; in assay [6] it was 22.1% [at 30.8 µM]. For the same compound, the activity change, negative = inhibition in assay [5] is 1.86% [at 30.8 µM].
`O=c1c2sccc2nc(SCc2cc(=O)n3cc(Cl)ccc3n2)n1Cc1ccccn1`: the Potency entry in assay [1], in assay [2], in assay [3], in assay [4], in assay [5] and in assay [6] was “inactive” in each case.
For the compound `CC(C)CCNC1c2ccccc2C(=O)N1Cc1ccccc1` (stereo not drawn), the Potency entry in assay [1], in assay [2] and in assay [4] was “inactive” in each case. Further, the activation in assay [3] was 11.2% [at 17.1 µM, percent relative to cAMP agonist control]; in assay [6] it was 2.24% [at 30.8 µM]. Moreover, in assay [5], the activity change, negative = inhibition was -10.7% [at 30.8 µM].
As to `CC(/C=C1\SC(=S)N(C(C(=O)O)C(C)C)C1=O)=C\c1ccccc1` (stereo not drawn), the Potency in assay [1] was 47.8 µM (active). Besides, the Potency result in assay [2], in assay [3], in assay [4], in assay [5] and in assay [6] was “inactive” in each case.
For `CN(C)C(=O)CSc1nc(-c2ccccc2)c(-c2ccccc2)o1`, the Potency entry in assay [1], in assay [2] and in assay [4] was “inactive” in each case. The activation in assay [3] was 5.35% [at 17.1 µM, percent relative to cAMP agonist control]; in assay [6], 9.57% [at 30.8 µM]. Besides, the activity change, negative = inhibition in assay [5] is 3.97% [at 30.8 µM].
`CCC(=O)Nc1ccc(C(=O)NNC(=O)c2ccc([N+](=O)[O-])cc2)cc1`: the Potency result in assay [1], in assay [2], in assay [3], in assay [4], in assay [5] and in assay [6] was “inactive” in each case.
